# Source: PubChem BioAssay (NCI)
# Compounds without any hit were thinned out: in the full panel of roughly 83,000, 20% have a hit.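 Note: values are percent growth. 100 is the growth of untreated cells, values between 100 and 0 indicate rising inhibition; between -100 and 0 indicates cell death.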 A number with no mark means an inactive call. Active and inactive are the calls of the source. How the source made its calls: active means growth percent below 10; inactive means the rest.
# Experiments:
# Assay in all cases: NCI-60 one-dose screen, 48 h (100 = growth as untreated, 0 = no growth, -100 = all killed)
# Settings in all cases: 10 µM
# SR leukemia = system: SR leukemia
# RPMI-8226 leukemia = system: RPMI-8226 leukemia
# OVCAR-8 ovarian = system: OVCAR-8 ovarian
# OVCAR-5 ovarian = system: OVCAR-5 ovarian
# OVCAR-4 ovarian = system: OVCAR-4 ovarian
# SK-OV-3 ovarian = system: SK-OV-3 ovarian
# OVCAR-3 ovarian = system: OVCAR-3 ovarian
# HS 578T breast = system: HS 578T breast
# NCI/ADR-RES ovarian = system: NCI/ADR-RES ovarian
# T-47D breast = system: T-47D breast
# BT-549 breast = system: BT-549 breast
# MDA-MB-435 melanoma = system: MDA-MB-435 melanoma
# MCF7 breast = system: MCF7 breast
# HCT-116 colon = system: HCT-116 colon
# HCC-2998 colon = system: HCC-2998 colon
# SW-620 colon = system: SW-620 colon
# KM12 colon = system: KM12 colon
# IGROV1 ovarian = system: IGROV1 ovarian
Compound,growth (SR leukemia),growth (RPMI-8226 leukemia),growth (OVCAR-8 ovarian),growth (OVCAR-5 ovarian) [%],growth (OVCAR-4 ovarian) [%],growth (SK-OV-3 ovarian),growth (OVCAR-3 ovarian),growth (HS 578T breast),growth (NCI/ADR-RES ovarian),growth (T-47D breast),growth (BT-549 breast),growth (MDA-MB-435 melanoma),growth (MCF7 breast),growth (HCT-116 colon),growth (HCC-2998 colon),growth (SW-620 colon),growth (KM12 colon),growth (IGROV1 ovarian)
O=C(COc1cccc(/C=C2\CSc3ccc(Cl)cc3C2=O)c1)c1ccc(Cl)cc1,-3.18% (active),-25.1% (active),66.9%,86.7,75,86.2%,90.3%,93%,72.8%,45.2%,20.2%,87.7%,-35.1% (active),42%,32.9%,–,–,–
O=c1oc2c(cc1-c1ccc(F)cc1)C(O)Oc1ccccc1-2 (stereo not given),58.1%,90.8%,100%,96.2,90.6,105%,80.4%,16.6%,54.5%,87.4%,87.6%,3.53% (active),55.2%,–,48.6%,45.4%,45.3%,–
O=[N+]([O-])c1cc(Cl)cc(Cl)c1O,103%,103%,103%,103,108,91.3%,109%,97.6%,–,93%,–,98.5%,104%,93.5%,105%,103%,98.9%,104%
COc1ccc(-c2nc(-c3nc4ccc(C)cc4[nH]3)cc3c2[nH]c2ccccc23)cc1,10.2%,16.2%,21.4%,83.9,45.1,107%,45.1%,66.9%,19.4%,32.7%,71.7%,46%,36.1%,19.3%,–,81.4%,21%,–
O=C1c2c(c(=O)[nH]c3ccccc23)CCN1Cc1ccccc1,115%,91.9%,96.4%,92.9,155,98.1%,121%,119%,98.6%,86.1%,87.1%,110%,97.5%,94.8%,111%,105%,114%,–
COc1ccc(Cl)cc1Nc1nc(C(F)(F)F)ccc1C(=O)N/N=C/c1cc(OC)c(OC)c(OC)c1,14.1%,23%,53.2%,62.4,23.7,34.9%,10.2%,-11.3% (active),0.977% (active),29.7%,15.9%,37.1%,17.8%,–,8.93% (active),16.7%,–,–
COc1ccc(C(=O)COc2cccc(/C=C3\Cc4ccccc4C3=O)c2)cc1,56.7%,57.9%,91.7%,88.5,76.8,95.8%,97.2%,86.9%,74.4%,73.8%,74.5%,58.8%,65.9%,84.4%,92.9%,89.5%,–,–
NC(N)=N/N=C(\c1ccccc1)C(O)c1ccccc1 (stereo not given),95.9%,94.5%,105%,112,105,94.2%,111%,–,111%,89.9%,103%,107%,94.9%,100%,100%,–,105%,100%
O=C1CC(=O)N(C(=O)c2nn(-c3ccc(Cl)cc3)cc2O)N1,-31.9% (active),-8% (active),30.1%,65.2,34.1,40.7%,-4.11% (active),121%,–,23.4%,–,48.1%,39.9%,22.1%,47.4%,59.9%,46.5%,34.4%
Nc1ncc(-c2cnn(C3CCNCC3)c2)cc1-c1nc2ccccc2o1,-74.7% (active),-56% (active),9.55% (active),34.6,35.8,3.49% (active),-62.4% (active),-14.7% (active),–,-4.42% (active),–,-55.5% (active),11.6%,-2.99% (active),14.2%,-60.4% (active),-81.3% (active),-14.5% (active)
Cc1cc(=O)n2nnc3cc(Cl)c(Cl)cc3n12,70.5%,97.4%,106%,107,92.1,85.2%,77.8%,122%,101%,76.3%,114%,103%,96.3%,91.8%,108%,23.4%,109%,–
O=[N+]([O-])c1ccc(/C(=C/c2ccccc2)[n+]2ccccc2)cc1,102%,98.3%,97%,98,100,119%,127%,–,116%,112%,109%,101%,98.7%,107%,126%,103%,–,109%
O=C1C=C(Nc2cccc(Br)c2)c2ccccc2C1=O,56.8%,63.1%,69.5%,73.1,77.6,25.7%,38.9%,38.5%,71.1%,102%,14.7%,-25.2% (active),21%,52%,75.5%,29.7%,–,–
CC1C(=NC(=O)c2cnccn2)C(C)C(c2ccc(Cl)cc2)NC1c1ccncc1 (stereo not given),126%,69.1%,88.3%,103,122,94.4%,113%,125%,90.3%,78%,95.4%,96.9%,91.3%,73.6%,115%,111%,–,–
Nc1nc(Cn2c(-c3nonc3N)nc3ccccc32)nc(N2CCCCC2)n1,58.9%,68%,93.2%,109,107,79.1%,95.6%,97.2%,83.3%,83%,89%,39.2%,83.5%,87.7%,95.9%,94.4%,75.6%,–
COc1cccc(CNc2cccc3cn[nH]c23)c1O,103%,100%,96.5%,106,80.7,101%,100%,–,–,89.1%,104%,–,71.5%,102%,107%,99.1%,99%,88.8%
Cc1cc(C)nc(NS(=O)(=O)c2ccc(Nc3nc4nc(NCc5ccccc5)nc(-c5ccc(O)cc5)c4c(=O)[nH]3)cc2)n1,26.5%,18.1%,49.5%,45.2,18.3,35.2%,34.2%,35.6%,20.3%,25.1%,34%,32.1%,16.1%,–,19.5%,11.2%,29.6%,–
CCOC(=O)N/N=C/c1ccc(OC)c(OC)c1,105%,102%,102%,112,110,114%,128%,–,116%,105%,106%,106%,98.7%,102%,114%,109%,117%,110%
CCN(CC)CCN1c2nc3ccccc3cc2Sc2cc3ccccc3nc21,-53% (active),-15.9% (active),7.3% (active),13.6,15.8,46%,27.1%,12.4%,4.85% (active),73.5%,-92.4% (active),-25% (active),-100% (active),-45.4% (active),-99% (active),-29.7% (active),–,–
